# According to PubChem BioAssay (NCI):
# About 83,000 compounds went through this panel and 20% of them were active in at least one assay; those are over-represented in the sample as a whole.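 Negative percent growth values reflect cell death: -40 means 40% of the cells present at the start died, and -100 means all died.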 Unmarked numbers belong to inactive results. Calls of active or inactive are those of the source. How the source made its calls: active means growth percent below 10; inactive means the rest.
# Legend:
# Experiment in all cases: NCI-60 one-dose screen, 48 h (100 = growth as untreated, 0 = no growth, -100 = all killed)
# Details in all cases: 10 µM unless noted
# [1] = test system: SR leukemia
# [2] = test system: RPMI-8226 leukemia
# [3] = test system: OVCAR-8 ovarian
# [4] = test system: OVCAR-5 ovarian
# [5] = test system: OVCAR-4 ovarian
# [6] = test system: SK-OV-3 ovarian
# [7] = test system: IGROV1 ovarian
# [8] = test system: OVCAR-3 ovarian
# [9] = test system: HS 578T breast
# [10] = test system: NCI/ADR-RES ovarian
SMILES,growth [1],growth [2],growth [3],growth [4],growth [5],growth [6],growth [7],growth [8],growth [9],growth [10]
Nc1ncnc2c1c(C(F)(F)F)cn2[C@@H]1O[C@H](CO)[C@@H](O)[C@H]1O,1.01% (active),-20.3% (active),18.1%,15.6%,24.6%,28.2%,12.9%,5.78% (active),-0.85% (active),7.35% (active)
CCCCn1c(-c2cccc(OC)c2)nc2cc(OC)c(OC)cc2c1=O,75.1%,58.9%,118%,101%,108%,119%,89.2%,113%,104%,94.2%
CCOC(=O)CSc1nnc(-c2cc3c([nH]c4ccccc43)c(-c3cccc(O)c3)n2)n1-c1ccc(C)cc1,13.7%,76.1%,16.7%,96.4%,72.6%,105%,28.3%,31.1%,58.7%,89.9%
CCCCCC/C=N/Nc1ccc([N+](=O)[O-])cn1,89.4%,105%,110%,100%,118%,81.1%,105%,103%,108%,102%
COc1cc(C(=O)NNC(=O)c2ccccc2O)cc(OC)c1OC,77.8%,86.8%,82.9%,103%,110%,87.8%,98.8%,109%,95.1%,94.5%
CN1C(=O)C2(NN=C(c3cccc4ccccc34)S2)c2ccccc21 (stereo not given),28.5%,18.2%,26.2%,50.2%,20%,26.5%,39.4%,40.2%,51.1%,29%
C=C1C(=O)O[C@H]2[C@H]1CC/C(COC(=O)OC/C1=C/CC[C@@]3(C)O[C@H]3[C@H]3OC(=O)[C@@H](CN(C)C)[C@@H]3CC1)=C\CC[C@@]1(C)O[C@@H]21,-8.72% (active),-5.37% (active),9.26% (active),7.16% (active),46%,87.7%,10.4%,-90.3% (active),57.4%,91.2%
CCCCCCCCN(CCCCCCCC)CC(O)c1cc(-c2ccccc2)nc2ccc(OC)cc12 (stereo not given),5.05% (active),1.99% (active),8.91% (active),101%,78.4%,103%,95.8%,66.6%,99.1%,13.4%
COc1ccc(-c2nnc(SCC(=O)N3CCN(c4cc5c(cc4F)c(=O)c(C(=O)O)cn5C4CC4)CC3)o2)cc1OC,90.6%,90.1%,96.9%,96.2%,103%,84.2%,97.1%,111%,101%,98.1%
O=C(CSc1nnc(-c2cc3c([nH]c4ccccc43)c(-c3cccc(O)c3)n2)n1-c1ccccc1)c1ccccc1,18.6%,43.4%,57.3%,104%,50.1%,92.8%,61.2%,40.6%,73.3%,64%
COc1ccc(-c2cnc(-c3ccc(F)cc3)[nH]2)cc1,-29.7% (active),44.5%,103%,116%,98.3%,121%,95.3%,91.3%,99.2%,115%
C=C1C(=O)O[C@H]2[C@H]1CC/C(COC(=O)c1ccc(Br)cc1)=C\CC[C@@]1(C)O[C@@H]21,-27.5% (active),-44.5% (active),-36.6% (active),1.16% (active),-14.3% (active),111%,-57.6% (active),-81.2% (active),17.8%,24.7%
Clc1ccc(OCc2nc(-c3ccccc3)n[nH]2)c(Cl)c1,97.1%,94%,96.5%,99.7%,98.1%,80.9%,97.6%,108%,88.6%,101%
CCC(N)(C(=O)O)c1ccc(F)cc1 (stereo not given),105%,98.4%,101%,111%,117%,113%,109%,99.9%,111%,106%
CCCCCCCCCCCCCCCCNc1ccccc1,75.1%,52.5%,91.8%,115%,105%,103%,91.6%,104%,108%,104%
Cc1cc(Nc2ccc(Cl)c(Cl)c2)nc(N)n1,78%,80.9%,107%,105%,92.8%,105%,114%,98.9%,92.6%,98.3%
CCNC(=O)Oc1ccc(/C(=C(/CC)Cc2ccccc2)c2ccc(OCCN3CCOCC3)cc2)cc1,29.2%,16%,57.8%,94.8%,45.9%,75.5%,59.4%,50.8%,62.5%,49.4%
c1nc(SC2=NCCN2)c2[nH]cnc2n1,22%,29.2%,41%,48.5%,61.7%,8.1% (active),64%,30.8%,79.4%,22.5%
CCCCCCCC(=O)SCC/C=C/[C@@H]1CC(=O)NCc2nc(cs2)C2=N[C@@](C)(CS2)C(=O)N[C@@H](C(C)C)C(=O)N1,6.51% (active),-6.34% (active),5.08% (active),22.5%,31%,-4.42% (active),0.908% (active),-7.56% (active),11.5%,84.5%
COc1ccc(Cl)cc1NC(=O)c1cc2c([nH]1)-c1nc(N)sc1CCC2,79.4%,108%,101%,103%,111%,98.4%,106%,106%,108%,92.7%
Nc1nc(-c2cc3c(cc2Cl)NC(=O)/C3=C/c2ccccc2)cs1,14.2%,37.6%,46.6%,108%,69.6%,81.1%,35.4%,29.8%,58.7%,74.6%
NCC(=O)NS(=O)(=O)OC[C@H]1O[C@@H](n2cnc3c(N)ncnc32)[C@H](O)[C@@H]1O,9.93% (active),18%,-11.9% (active),0.292% (active),-22.1% (active),6.28% (active),11.7%,10%,16.1%,2.07% (active)
COc1ccc(C(=O)NC(=O)Nc2ccc3c(c2)NC(=O)/C3=C\c2[nH]c(C)c(C(=O)O)c2C)cc1,34.3%,83.2%,39.9%,121%,93%,118%,75.4%,52.7%,46.8%,99.1%
CC(=O)n1cc(/C=C2\N=C(c3ccc(Cl)cc3)N(c3ccc(S(=O)(=O)Nc4nccs4)cc3)C2=O)c2ccccc21,61.3%,62%,66.1%,105%,73.3%,110%,91.4%,76.9%,72.4%,106%
COC(=O)/C=C/C(=O)c1cc(C)cc(C)c1O,90%,104%,111%,98.9%,101%,104%,106%,102%,112%,99.5%
CN(C)CCNc1nc2ccccc2c2c(=O)c3ccccc3sc12,-18.1% (active),-8.02% (active),14.6%,46%,38.4%,31.5%,28.5%,31.2%,30.3%,20.9%
COc1ccc(NC(=O)Nc2ccc(-c3ccc(OC)c(OC)c3)nc2C)cc1,57.3%,83.8%,47.4%,98%,29.5%,74.8%,77.1%,102%,40%,85%
